# Key:
# Assay in all cases: DAPPL (digital affinity profiling via proximity ligation, sequencing); 10 mM Tris-HCl pH 7.5, 50 mM NaCl, 1 mM DTT, 4% glycerol, room temperature, 30 min; GST-TFs on glutathione beads, 16-mer random dsDNA library, 0.1% formaldehyde crosslink after washing; high values mean tight binding
# Conditions in all cases: protein: recombinant; tags: N-terminal GST; dsDNA, one strand shown
# FLI1 = molecular target: T1, FLI1 (Homo sapiens, UniProt Q01543 1-452)
# T1 sequence: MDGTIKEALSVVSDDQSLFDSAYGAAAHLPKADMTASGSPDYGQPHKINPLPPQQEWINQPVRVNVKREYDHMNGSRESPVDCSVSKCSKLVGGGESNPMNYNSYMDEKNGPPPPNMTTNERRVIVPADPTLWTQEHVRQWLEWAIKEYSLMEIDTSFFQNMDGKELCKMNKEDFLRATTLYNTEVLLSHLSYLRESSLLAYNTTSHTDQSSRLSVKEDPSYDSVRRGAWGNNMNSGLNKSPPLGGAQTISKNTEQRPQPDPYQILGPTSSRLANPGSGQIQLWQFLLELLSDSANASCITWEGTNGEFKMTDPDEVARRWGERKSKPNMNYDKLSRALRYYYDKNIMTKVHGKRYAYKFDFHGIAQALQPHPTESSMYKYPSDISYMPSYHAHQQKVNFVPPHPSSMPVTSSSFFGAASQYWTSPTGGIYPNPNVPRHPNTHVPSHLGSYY
# In short: (§1)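 Pools were built from human transcription factors expressed in yeast as GST fusions, captured on glutathione beads and DNA-barcoded, along with a tag-only sample. Incubation with 200 nmole of a 16-mer random double-stranded DNA library lasted 30 min at room temperature in Tris/NaCl/DTT/glycerol buffer, and was followed by washing, 0.1% formaldehyde crosslinking, proximity ligation, PCR amplification and Illumina NextSeq500 sequencing. Binding signal is the quotient of each hexamer's read frequency for a factor and its frequency for the tag-only sample.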
# ELK1 = molecular target: T2, ELK1 (Homo sapiens, UniProt P19419 1-428)
# T2 sequence: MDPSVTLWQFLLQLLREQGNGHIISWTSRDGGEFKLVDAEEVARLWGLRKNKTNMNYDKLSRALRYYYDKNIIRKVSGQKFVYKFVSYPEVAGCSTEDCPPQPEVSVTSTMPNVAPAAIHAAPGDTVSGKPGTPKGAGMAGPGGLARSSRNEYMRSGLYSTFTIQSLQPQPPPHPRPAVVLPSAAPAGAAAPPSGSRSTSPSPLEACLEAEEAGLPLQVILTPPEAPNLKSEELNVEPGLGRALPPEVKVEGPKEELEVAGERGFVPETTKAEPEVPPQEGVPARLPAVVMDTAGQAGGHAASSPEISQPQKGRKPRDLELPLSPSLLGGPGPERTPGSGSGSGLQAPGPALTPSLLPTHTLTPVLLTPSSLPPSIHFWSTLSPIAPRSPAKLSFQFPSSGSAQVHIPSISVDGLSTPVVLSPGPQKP
# In short: as §1
# GABPA = molecular target: T3, GABPA (Homo sapiens, UniProt Q06546 1-454)
# T3 sequence: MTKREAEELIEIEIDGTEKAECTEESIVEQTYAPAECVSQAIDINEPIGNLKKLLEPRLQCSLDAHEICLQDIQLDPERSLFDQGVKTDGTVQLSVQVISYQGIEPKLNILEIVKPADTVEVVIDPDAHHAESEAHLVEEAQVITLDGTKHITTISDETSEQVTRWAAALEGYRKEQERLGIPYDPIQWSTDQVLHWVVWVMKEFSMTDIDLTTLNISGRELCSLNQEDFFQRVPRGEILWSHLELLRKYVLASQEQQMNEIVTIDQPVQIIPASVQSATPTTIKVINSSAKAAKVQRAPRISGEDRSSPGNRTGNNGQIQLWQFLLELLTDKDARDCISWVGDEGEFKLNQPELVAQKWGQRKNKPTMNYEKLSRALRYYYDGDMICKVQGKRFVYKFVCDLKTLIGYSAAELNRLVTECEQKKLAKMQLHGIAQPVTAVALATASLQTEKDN
# In short: as §1
# ERG = molecular target: T4, ERG (Homo sapiens, UniProt P11308 1-479)
# T4 sequence: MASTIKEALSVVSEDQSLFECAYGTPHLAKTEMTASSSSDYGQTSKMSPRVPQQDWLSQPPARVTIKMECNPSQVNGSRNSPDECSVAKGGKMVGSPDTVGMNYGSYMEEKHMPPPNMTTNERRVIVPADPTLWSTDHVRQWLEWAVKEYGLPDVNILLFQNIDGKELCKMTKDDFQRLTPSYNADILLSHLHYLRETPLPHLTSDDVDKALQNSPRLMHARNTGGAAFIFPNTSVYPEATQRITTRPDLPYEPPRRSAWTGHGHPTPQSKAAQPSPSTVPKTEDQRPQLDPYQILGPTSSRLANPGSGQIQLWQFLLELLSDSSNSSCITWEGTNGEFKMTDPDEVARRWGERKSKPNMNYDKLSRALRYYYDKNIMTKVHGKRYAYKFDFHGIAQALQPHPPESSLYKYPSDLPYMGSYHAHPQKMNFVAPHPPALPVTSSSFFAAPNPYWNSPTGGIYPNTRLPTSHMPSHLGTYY
# In short: as §1
# ELF1 = ELF1 (Homo sapiens, UniProt P32519 1-619)
# In short: as §1
# EHF = molecular target: T5, EHF (Homo sapiens, UniProt Q9NZC4 1-300)
# T5 sequence: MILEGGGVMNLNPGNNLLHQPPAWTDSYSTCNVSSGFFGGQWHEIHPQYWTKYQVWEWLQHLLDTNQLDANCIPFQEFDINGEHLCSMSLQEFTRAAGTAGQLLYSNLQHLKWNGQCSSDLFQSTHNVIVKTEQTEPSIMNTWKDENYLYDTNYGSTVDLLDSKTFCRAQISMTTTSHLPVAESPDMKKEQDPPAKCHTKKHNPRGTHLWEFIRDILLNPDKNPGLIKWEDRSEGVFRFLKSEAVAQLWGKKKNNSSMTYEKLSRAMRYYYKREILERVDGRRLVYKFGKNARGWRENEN
# In short: as §1
# SPI1 = SPI1 (Homo sapiens, UniProt P17947 1-270)
# In short: as §1
# SPIB = SPIB (Homo sapiens, UniProt Q01892 1-262)
# In short: as §1
# ELK3 = molecular target: T6, ELK3 (Homo sapiens, UniProt P41970 1-407)
# T6 sequence: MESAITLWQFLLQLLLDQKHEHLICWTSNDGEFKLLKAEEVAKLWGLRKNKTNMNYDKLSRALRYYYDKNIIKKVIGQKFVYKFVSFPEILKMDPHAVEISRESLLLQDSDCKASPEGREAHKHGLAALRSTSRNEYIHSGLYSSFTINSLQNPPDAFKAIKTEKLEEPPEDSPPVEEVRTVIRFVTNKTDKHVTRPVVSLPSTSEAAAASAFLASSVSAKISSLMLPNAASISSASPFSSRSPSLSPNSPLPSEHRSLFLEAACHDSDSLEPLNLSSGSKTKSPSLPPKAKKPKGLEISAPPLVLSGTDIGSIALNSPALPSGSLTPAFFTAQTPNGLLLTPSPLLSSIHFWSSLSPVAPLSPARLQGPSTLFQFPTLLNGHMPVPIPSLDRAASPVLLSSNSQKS
# In short: as §1
# ETV5 = ETV5 (Homo sapiens, UniProt P41161 1-510)
# In short: as §1
# SPIB, sequence (Q01892 whole entry): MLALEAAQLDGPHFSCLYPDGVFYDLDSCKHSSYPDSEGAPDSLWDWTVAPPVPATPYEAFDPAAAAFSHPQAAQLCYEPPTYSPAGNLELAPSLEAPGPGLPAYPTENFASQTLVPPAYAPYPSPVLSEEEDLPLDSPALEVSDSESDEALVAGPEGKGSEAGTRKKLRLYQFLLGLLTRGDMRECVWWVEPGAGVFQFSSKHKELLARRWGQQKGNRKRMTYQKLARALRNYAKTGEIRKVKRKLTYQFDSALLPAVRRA
# ETV5, sequence (P41161 whole entry): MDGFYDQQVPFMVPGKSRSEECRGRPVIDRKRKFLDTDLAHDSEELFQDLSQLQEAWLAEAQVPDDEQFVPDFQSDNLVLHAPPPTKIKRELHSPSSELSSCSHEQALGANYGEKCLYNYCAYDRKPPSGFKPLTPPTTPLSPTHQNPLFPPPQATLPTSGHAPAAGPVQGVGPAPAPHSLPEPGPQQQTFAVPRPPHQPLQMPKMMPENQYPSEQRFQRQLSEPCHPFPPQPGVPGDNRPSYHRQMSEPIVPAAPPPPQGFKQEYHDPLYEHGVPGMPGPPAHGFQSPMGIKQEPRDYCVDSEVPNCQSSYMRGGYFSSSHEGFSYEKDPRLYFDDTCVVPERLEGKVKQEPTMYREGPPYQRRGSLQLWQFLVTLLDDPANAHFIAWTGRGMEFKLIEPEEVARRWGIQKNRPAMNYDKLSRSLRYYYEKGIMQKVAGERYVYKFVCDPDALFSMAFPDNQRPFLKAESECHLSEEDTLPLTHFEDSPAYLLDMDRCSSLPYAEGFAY
# ELF1, sequence (P32519 whole entry): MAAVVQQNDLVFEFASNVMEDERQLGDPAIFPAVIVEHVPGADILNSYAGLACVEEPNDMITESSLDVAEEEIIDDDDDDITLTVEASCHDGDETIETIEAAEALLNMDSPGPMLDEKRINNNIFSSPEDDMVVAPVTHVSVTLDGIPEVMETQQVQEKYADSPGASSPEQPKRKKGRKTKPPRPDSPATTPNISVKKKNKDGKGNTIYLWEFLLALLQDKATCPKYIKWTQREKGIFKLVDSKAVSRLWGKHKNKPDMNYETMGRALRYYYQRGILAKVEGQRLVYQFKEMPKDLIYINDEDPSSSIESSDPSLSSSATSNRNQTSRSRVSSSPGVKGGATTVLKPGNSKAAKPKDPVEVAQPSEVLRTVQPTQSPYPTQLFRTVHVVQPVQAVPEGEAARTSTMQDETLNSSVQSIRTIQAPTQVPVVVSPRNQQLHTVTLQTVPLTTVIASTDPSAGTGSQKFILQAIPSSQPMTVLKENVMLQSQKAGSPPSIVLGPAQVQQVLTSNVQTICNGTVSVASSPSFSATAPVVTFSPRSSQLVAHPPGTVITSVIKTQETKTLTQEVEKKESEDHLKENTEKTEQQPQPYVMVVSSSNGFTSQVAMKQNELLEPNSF
sequence,measurement,setting,value
AACTGA,binding signal,FLI1,"1.07 fold enrichment (6-mer frequency, TF over GST control)"
same,binding signal,ELK1,"1.08 fold enrichment (6-mer frequency, TF over GST control)"
same,binding signal,GABPA,"1.08 fold enrichment (6-mer frequency, TF over GST control)"
same,binding signal,ERG,"1.11 fold enrichment (6-mer frequency, TF over GST control)"
same,binding signal,ELF1,"1.13 fold enrichment (6-mer frequency, TF over GST control)"
same,binding signal,EHF,"1.1 fold enrichment (6-mer frequency, TF over GST control)"
same,binding signal,SPI1,"1.13 fold enrichment (6-mer frequency, TF over GST control)"
same,binding signal,SPIB,"1.15 fold enrichment (6-mer frequency, TF over GST control)"
same,binding signal,ELK3,"1.06 fold enrichment (6-mer frequency, TF over GST control)"
same,binding signal,ETV5,"1.11 fold enrichment (6-mer frequency, TF over GST control)"

# Source: article PMC7862700, “An all-to-all approach to the identification of sequence-specific readers for epigenetic DNA modifications on cytosine”
